Compounds with a hit are over-represented: about 3.6% of the library has one in this group of screens.
VDR inhibitor = vitamin D3 receptor (human) inhibition; VDR-SRC2-3 peptide fluorescence polarization, 2 h; AID 504847; Potency, µM, for the others: max response, negative = inhibition, usual class: inhibitors; 0.93% of 400,000 active; further: potency means the concentration at half of the fitted maximal effect; on the % scale 0 is the no-effect control and ±100 the full control effect
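The screen uses fluorescence polarization to detect compounds that interfere with recruitment of the SRC2-3 coactivator peptide to VDR; plates are read after 2 h at room temperature.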
PI5P4K alpha inh = blocks human PI5P4K alpha kinase activity | 1.2% of 330,000 active | max response, % | PI5P4Kalpha enzyme, ADP-Glo luminescence, 60 min; hits give low values | P48426; active means max response of -50% or lower; inconclusive means between -30% and -50%; inactive means -30% or higher; further: value at the top dose of about 77 µM; on the % scale 0 is the no-effect control and ±100 the full control effect
Target sequence (P48426 whole entry, looked up): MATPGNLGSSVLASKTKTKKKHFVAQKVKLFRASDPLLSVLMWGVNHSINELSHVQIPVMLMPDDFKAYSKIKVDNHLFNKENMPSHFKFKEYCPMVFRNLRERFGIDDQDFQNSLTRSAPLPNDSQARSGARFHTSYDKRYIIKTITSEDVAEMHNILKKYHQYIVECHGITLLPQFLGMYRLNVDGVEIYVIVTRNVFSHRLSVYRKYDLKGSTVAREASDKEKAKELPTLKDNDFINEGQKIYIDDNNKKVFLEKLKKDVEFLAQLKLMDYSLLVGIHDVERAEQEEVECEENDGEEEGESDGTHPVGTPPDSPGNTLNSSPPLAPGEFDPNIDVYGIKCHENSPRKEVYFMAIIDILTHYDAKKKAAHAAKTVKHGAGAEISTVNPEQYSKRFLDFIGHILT
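Human PI5P4Kalpha with substrate in 0.038 M HEPES pH 7.4, 0.28 mM EGTA, 0.1% CHAPS, 5% DMSO; reaction started with 5 microM ATP (final), 60 min at room temperature. ADP formed read by ADP-Glo luminescence.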
GCN5L2 inh = GCN5L2 (KAT2A) acetyltransferase inhibition; Q92830; 0.21% of 390,000 active; Potency, µM (top dose mostly 58.9 µM), for the others: at the top dose activity change, negative = inhibition, most hits filed as inhibitors; GCN5L2 HAT assay, ThioGlo1 CoA-SH fluorescence; AID 504327; further: potency means the concentration at half of the fitted maximal effect; on the % scale 0 is the no-effect control and ±100 the full control effect
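GCN5L2 (20nM final) in 50mM HEPES, 0.1mM EDTA pH 7.5, 0.01% Tween-20 was preincubated 15 min at room temperature with compound, then given ThioGlo1 (50uM), H3(1-25) peptide (75uM) and acetyl-CoA (70uM); CoA-thiol fluorescence (Ex340/Em540) was read at 0 and 20 min.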
Rango complex inh = inhibitors of Rango-importin beta complex formation; Potency, µM (top dose mostly 92.2 µM), inactives show at the highest dose inhibition of complex formation; AID 540263; Rango CFP/YFP FRET sensor + importin beta, 45 min; 0.031% of 340,000 active; calls by dose curve;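 further: potency means the concentration at half of the fitted maximal effect; 0% = DMSO wells and 100% = buffer wells lacking importin beta; nearly all actives have a fitted effect of over 15% in size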
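FRET biosensor (snurportin 1 IBB flanked by EYFP and cerulean), 50 nM, with compound 5 min, then 0.125 microM importin beta in PBS, 1 mM DTT, 0.02% Tween-20, 0.1% BSA. CFP/YFP ratio read after 45 min at room temperature; pre-read flags interference.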
PLK1 PBD inh = inhibitors of human PLK1 polo-box domain binding. Plk1 PBD binding of FITC phosphopeptide, fluorescence polarization. Potency, µM, without a hit: max response, negative = inhibition, actives largely listed as inhibitors. P53350. 2.8% of 360,000 active; further: potency means the concentration at half of the fitted maximal effect; series mostly up to about 57 µM; on the % scale 0 is the no-effect control and ±100 the full control effect; nearly all actives have a fitted effect of over 65% in size
Rango dissoc inh = inhibitors of RanGTP-induced Rango-importin beta complex dissociation; Biochemical FRET Rango-importin beta, RanGTP-induced dissociation; 0.071% of 340,000 active; Potency, µM (series often up to 46.1 µM), for the others: at the highest dose activity change, negative = inhibition; O95149+P62826; calls by dose curve; further: potency means the concentration at half of the fitted maximal effect; % of control where 0% means no effect; nearly all actives have a fitted effect of over 45% in size
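Recombinant Rango FRET biosensor (EYFP–snurportin 1 IBB–cerulean CFP10) at 0.1 uM premixed with 0.25 uM importin beta in PBS, 1 mM DTT, 0.02% Tween-20, 0.1% BSA. Compound added 5 min; RanGTP-RCC1 (0.6 uM Ran, 2 mM GTP, 0.2 uM RCC1) then triggers release, read at 45 min.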
* = called active by the depositor; u = inconclusive; x = not tested or not shown; [ ] = another dose, or the depositor's remark. Unless noted, the call rests on the fitted dose curve; in most records, active means well fitted curve in the direction sought with a large enough effect; inconclusive means small, poorly fitted or top-dose-only effect, or another doubt; inactive means no such curve, though single readings can be large; an effect the other way counts as inactive or inconclusive.

SMILES | VDR inhibitor | PI5P4K alpha inh | GCN5L2 inh | Rango complex inh | PLK1 PBD inh | Rango dissoc inh
C=C1C(=O)C23C(O)C1CCC2C12CCCC(C)(COC(C)=O)C1C(O)C3(O)OC2 (stereo unspecified) | 25µM* | -8 | x | 2% | 15µM* | -4%
COc1ccc(NC(=O)c2ccc3c(=O)n4nc(Nc5ccccc5C)sc4nc3c2)cc1Cl | 4% | x | 1% | x | x | x
O=C1NN(c2cccc(Br)c2)C(=O)/C1=C/c1cccs1 | u | -4 | -13% | 1% | 19µM* | 0%
Cc1ncc([N+](=O)[O-])n1CCOC(=O)NC(NCc1cccnc1)C(Cl)(Cl)Cl (stereo unspecified) | u | -15 | -3% | 0% | 27µM* | 5%
CC(=O)NC(=S)Nc1sc2c(c1C#N)CCCCC2 | -12% | 1 | 1% | 2% | 11µM* | -4%
CC(Cc1n[nH]c(=S)o1)c1ccccc1 (stereo unspecified) | -20% | -22 | -3% | 5% | 24µM* | -4%
Cc1c(-c2ccc(/C=N/NC(=O)C(=O)Nc3ccccc3F)o2)cccc1[N+](=O)[O-] | 1% | -26 | -2% | 0% | 14% | -11%
NC(=O)Cn1c(=O)n(CCCCCC(=O)NCc2ccccc2Cl)c(=O)c2sccc21 | -6% | x | -6% | x | x | x
NS(=O)(=O)c1ccc(-c2ccc(/C=C3\SC(=S)N(C4CCS(=O)(=O)C4)C3=O)o2)cc1 (stereo unspecified) | u | -10 | -18% | u | 5% | -28%
COC(=O)CCn1cnc2onc(-c3cc(F)cc(F)c3)c2c1=O | -1% | x | 2% | x | x | x
O=C(c1ccccc1)n1nnc2ccccc21 | -9% | 9 | x | 4% | 6µM* | 24%
Cc1ccc(-n2[nH]c(C)c(C=Nc3ccc(S(=O)(=O)Nc4nc(C)cc(C)n4)cc3)c2=O)c(C)c1 | -26% | 2 | -6% | 0% | -2% | -5%
COc1ccc(C(=O)Oc2c(OC)cc(C(=S)N3CCOCC3)cc2OC)cc1OC | u | -26 | u | 0% | 21µM* | -15%
O=C(CC(=O)Nc1ccc(Cl)cc1Cl)Nc1ccc(Cl)cc1Cl | -2% | -5 | 26% | 5% | 30µM* | 1%
CC(C)NC(=O)C1(c2ccccc2)CC1(Cl)Cl (stereo unspecified) | -28% | -2 | 2% | -3% | 13µM* | 9%
O=C(NOC(=O)c1ccccc1)c1ccccc1 | 2% | 5 | 35µM* | 0% | -4% | -14%
CC(C)C[C@H](NC(=O)[C@H](Cc1ccccc1)NC(=O)[C@H](Cc1ccccc1)NC(=O)[C@@H](N)CO)C(=O)N[C@@H](CCCN=C(N)N)C(=O)N[C@@H](CC(N)=O)C(=O)O | -6% | x | 54% | x | x | x
CSc1nc2c(=S)[nH]c(=S)[nH]c2s1 | x | u | x | x | 21µM* | x
CC(C)C[C@@H](CNCC(=O)[C@H](CC(C)C)NC(=O)c1[nH]cnc1C(=O)N[C@@H](C)CN)NC(=O)c1nc[nH]c1C(=O)N[C@@H](CC(C)C)C(=O)O | u | u | x | 0% | 27µM* | 12%
Cc1ccc(C2(C(F)(F)F)NC(=O)N3N=C4CCCCCN4C3=C2C#N)cc1 (stereo unspecified) | 12% | -7 | -1% | 3% | -6% | 1%
N#CC1=C(N)C2=C(N3CCCCC3)CCCC2C1(C#N)C#N (stereo unspecified) | u | -54* | -10% | u | u | u
CCOC(=O)c1ccc(NC(=O)CCCn2nc(C)c3sc4ccccc4c3c2=O)cc1 | 10% | x | -11% | x | x | x
CN(Cc1ccc(O)cc1)C1CCCCC1 | 0% | x | -2% | -1% | -7% | 13%
COc1ccc(Br)cc1CNc1ccc(O)cc1 | 25µM* | -29 | 1% | -4% | 30µM* | -15%
Cc1ccc2onc(CC(=O)N3CCN(c4cc(Cl)ccc4C)CC3)c2c1 | 4% | x | 1% | x | x | x
SMILES | VDR inhibitor | PI5P4K alpha inh | GCN5L2 inh | Rango complex inh | PLK1 PBD inh | Rango dissoc inh
Cc1cccc(N2CCN(C(c3ccccc3)c3nnc(-c4ccccc4Cl)o3)CC2)c1C (stereo unspecified) | -12% | x | -16% | x | x | x
CCN(CC)CCOC(=O)c1ccc(N/C=C(/C#N)c2nc(-c3ccc(OC)c(OC)c3)cs2)cc1 | -1% | -77* | -24% | u | 5% | u
CCCCN(C(=O)Cn1ncc(Cl)c(Cl)c1=O)c1c(N)n(CC(C)C)c(=O)[nH]c1=O | u | -52* | u | u | u | -2%
COc1ccccc1CNC(=O)CC(C)C | u | u | -3% | u | 12µM* | 16%
O=c1oc2ccccc2c2oc3cc(O)c(O)cc3c12 | 26% | -64* | -18% | u | -24% | -24%
NC(=S)n1[nH]c(-c2ccc([N+](=O)[O-])cc2)c(N=Nc2cccc(Cl)c2)c1=O | 8% | -79* | -6% | 1% | u | 1%
Cc1cc(C)c(S(=O)(=O)/N=C2\C=CC(=O)C(Cl)=C2)c(C)c1 | -25% | x | -16% | u | 28µM* | -8%
Cc1ccc2oc(-c3cc(NC(=O)CC(C)C)ccc3Cl)nc2c1 | 2% | x | -22% | x | x | x
Cn1cnc([N+](=O)[O-])c1S(=O)(=O)c1ccc(Cl)cc1 | 50µM* | -1 | -2% | 9% | u | 0%
CCC(=O)Oc1oc(-c2ccccc2)nc1C=Nc1ccc(C)cc1 | -10% | 3 | -2% | 3% | -7% | -8%
O=c1[nH]c(C2CCN(S(=O)(=O)c3ccccc3)CC2)nc2c1nnn2Cc1ccccc1 | -30% | 2 | -2% | -2% | 24µM* | -5%
CCS(=O)(=O)C1=NN2C(=N)/C(=C\c3ccc(OC(=O)c4ccco4)c(OC)c3)C(=O)N=C2S1 | u | -57* | -26% | u | u | u
CC(Sc1nc2ccc(C(=O)c3ccccc3)cc2[nH]1)C(=O)O (stereo unspecified) | 2% | -52* | 0% | 3% | -12% | 13%
Cc1cc(/C=C2/C(=N)N3C(c4ccccc4)=CSC3=NC2=O)c(C)n1-c1ccc(Cl)cc1 | 8% | 1 | x | u | -2% | -24%
O=C(CN(Cc1ccccc1)C(=O)CSc1nnc(COc2ccccc2)o1)NC1CCCC1 | -1% | 6 | -8% | 0% | u | -6%
Cc1ccc(Oc2nc3ccccn3c(=O)c2/C=C(\C#N)C(=O)NC2CCS(=O)(=O)C2)cc1 (stereo unspecified) | 79µM* | 4 | -6% | u | -4% | u
CCN(CC)c1nc(N)c2c(N)nc3c(c2c1C#N)CC(c1ccccc1)O3 (stereo unspecified) | 26% | x | -24% | u | 2% | -16%

Assay outcomes deposited in PubChem BioAssay by National Center for Advancing Translational Sciences (NCATS).
